Assay results taken from the supplement of paper PMC7411054.

Legend:
Conditions in all cases: treatment time: 24 h
A549-CANX-COX4 [1] = experiment: lowest phenotypically active concentration; higher = less potent
Procedure, shortened: (§1)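 Phenotypic activity depended on meeting both a deviation and a reproducibility criterion. The fifteen gene-edited A549, HepG2 and WPMY1 reporter lines were treated at 0.3, 1, 3 or 9 µM for 24 h, four wells each, then imaged live with features normalised to solvent control wells. Deviation required ≥3 of 4 wells past the 95th percentile of control Euclidean distances, and reproducibility a median replicate Pearson correlation above the 95th percentile of non-replicates.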

A549-TP53BP1-CLTA [2] = experiment: as above
Procedure, shortened: as §1

HepG2-ACTB-RAB5A [3] = experiment: as above
Procedure, shortened: as §1

A549-ACTB-RAB5A [4] = experiment: phenotypically active (imaging signature differs from DMSO and reproducible) at any of 0.3-9 uM (binary (1 = active, 0 = inactive)); higher = active
Procedure, shortened: as §1

A549-CANX-COX4 [5] = experiment: as above
Procedure, shortened: as §1

A549-GM130-SQSTM1 [6] = experiment: as above
Procedure, shortened: as §1

A549-TP53BP1-CLTA [7] = experiment: as above
Procedure, shortened: as §1

A549-TUBA1B-RELA = experiment: as above
Procedure, shortened: as §1

HepG2-ACTB-RAB5A [8] = experiment: as above
Procedure, shortened: as §1

HepG2-CANX-COX4 = experiment: as above
Procedure, shortened: as §1

HepG2-GM130-SQSTM1 = experiment: as above
Procedure, shortened: as §1

HepG2-TP53BP1-CLTA = experiment: as above
Procedure, shortened: as §1

HepG2-TUBA1B-RELA = experiment: as above
Procedure, shortened: as §1

WPMY1-ACTB-RAB5A = experiment: as above
Procedure, shortened: as §1

WPMY1-CANX-COX4 = experiment: as above
Procedure, shortened: as §1

WPMY1-GM130-SQSTM1 = experiment: as above
Procedure, shortened: as §1

WPMY1-TP53BP1-CLTA = experiment: as above
Procedure, shortened: as §1

WPMY1-TUBA1B-RELA = experiment: as above
Procedure, shortened: as §1

A549-ACTB-RAB5A [9] = experiment: lowest phenotypically active concentration; higher = less potent
Procedure, shortened: as §1

A549-GM130-SQSTM1 [10] = experiment: as above
Procedure, shortened: as §1

CC(C)(N)Cc1ccccc1 [phentermine]
3 µM: lowest phenotypically active concentration (A549-TP53BP1-CLTA [2])
active: phenotypically active (A549-CANX-COX4 [5]) 1 | phenotypically active (A549-TP53BP1-CLTA [7]) 1 | phenotypically active (HepG2-ACTB-RAB5A [8]) 1 | phenotypically active (WPMY1-GM130-SQSTM1) 1
inactive: phenotypically active (A549-ACTB-RAB5A [4]) 0 | phenotypically active (A549-GM130-SQSTM1 [6]) 0 | phenotypically active (A549-TUBA1B-RELA) 0 | phenotypically active (HepG2-CANX-COX4) 0 | phenotypically active (HepG2-GM130-SQSTM1) 0 | phenotypically active (HepG2-TP53BP1-CLTA) 0 | phenotypically active (HepG2-TUBA1B-RELA) 0 | phenotypically active (WPMY1-ACTB-RAB5A) 0 | phenotypically active (WPMY1-CANX-COX4) 0 | phenotypically active (WPMY1-TP53BP1-CLTA) 0 | phenotypically active (WPMY1-TUBA1B-RELA) 0
9 µM: lowest phenotypically active concentration (A549-CANX-COX4 [1]) | lowest phenotypically active concentration (HepG2-ACTB-RAB5A [3])

C/C=C(/C)C(=O)O[C@H]1C(C)=C2[C@H]([C@@H]1OC(=O)CCCCCCC)[C@@](C)(OC(C)=O)C[C@H](OC(=O)CCC)[C@@]1(O)[C@H]2OC(=O)[C@@]1(C)O [Thapsigargin]
≤ 0.3 µM: lowest phenotypically active concentration (A549-ACTB-RAB5A [9]) | lowest phenotypically active concentration (A549-CANX-COX4 [1]) | lowest phenotypically active concentration (A549-GM130-SQSTM1 [10]) | lowest phenotypically active concentration (A549-TP53BP1-CLTA [2]) | lowest phenotypically active concentration (HepG2-ACTB-RAB5A [3])
active: phenotypically active (A549-ACTB-RAB5A [4]) 1 | phenotypically active (A549-CANX-COX4 [5]) 1 | phenotypically active (A549-GM130-SQSTM1 [6]) 1 | phenotypically active (A549-TP53BP1-CLTA [7]) 1 | phenotypically active (A549-TUBA1B-RELA) 1 | phenotypically active (HepG2-ACTB-RAB5A [8]) 1 | phenotypically active (HepG2-CANX-COX4) 1 | phenotypically active (HepG2-GM130-SQSTM1) 1 | phenotypically active (HepG2-TP53BP1-CLTA) 1 | phenotypically active (HepG2-TUBA1B-RELA) 1 | phenotypically active (WPMY1-ACTB-RAB5A) 1 | phenotypically active (WPMY1-CANX-COX4) 1 | phenotypically active (WPMY1-GM130-SQSTM1) 1 | phenotypically active (WPMY1-TP53BP1-CLTA) 1 | phenotypically active (WPMY1-TUBA1B-RELA) 1

C[C@@]12C(=O)OC(=O)[C@]1(C)[C@H]1CC[C@@H]2O1 [Cantharidin]
3 µM: lowest phenotypically active concentration (A549-ACTB-RAB5A [9]) | lowest phenotypically active concentration (A549-CANX-COX4 [1]) | lowest phenotypically active concentration (A549-GM130-SQSTM1 [10]) | lowest phenotypically active concentration (A549-TP53BP1-CLTA [2]) | lowest phenotypically active concentration (HepG2-ACTB-RAB5A [3])
active: phenotypically active (A549-ACTB-RAB5A [4]) 1 | phenotypically active (A549-CANX-COX4 [5]) 1 | phenotypically active (A549-GM130-SQSTM1 [6]) 1 | phenotypically active (A549-TP53BP1-CLTA [7]) 1 | phenotypically active (HepG2-ACTB-RAB5A [8]) 1 | phenotypically active (HepG2-CANX-COX4) 1 | phenotypically active (HepG2-GM130-SQSTM1) 1 | phenotypically active (HepG2-TP53BP1-CLTA) 1 | phenotypically active (HepG2-TUBA1B-RELA) 1 | phenotypically active (WPMY1-ACTB-RAB5A) 1 | phenotypically active (WPMY1-CANX-COX4) 1 | phenotypically active (WPMY1-GM130-SQSTM1) 1 | phenotypically active (WPMY1-TP53BP1-CLTA) 1 | phenotypically active (WPMY1-TUBA1B-RELA) 1
inactive: phenotypically active (A549-TUBA1B-RELA) 0
